The source made the active and inactive calls.
Legend:
[1] = E. coli DRC41 culture turbidity changes, primary screen, E. coli filamentation inducer project, strain DRC41, OD650, 48 h (AID 1152);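 also: E. coli MC1000 strain DRC41 lacking acrAB efflux pump and sulA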; details: E. coli DRC41 (acrAB sulA), higher = more signal, called active from +8 up or from −8 down
[2] = small-molecule binders of probe aLefty1, primary screen, biochemical, small-molecule microarray, 635/667 nm fluorescence (AID 1153); details: higher = more signal;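 also: score merges spot fluorescence with signal-to-noise ratio from the scanned slide images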
[3] = PSAC antagonists in infected red cells, primary screen, cell-based, P. falciparum Indochina, OD700, 1 h (AID 1154); details: P. falciparum Indochina infected RBC osmotic lysis, higher = more signal, called active from +8 up or from −8 down
[4] = PSAC antagonists in infected red cells, primary screen, cell-based, P. falciparum Indochina, OD700, 2 h (AID 1155);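 also: lysis reports solute entry through the parasite surface anion channel PSAC; channel blockers reduce lysis of infected cells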; details: P. falciparum Indochina infected erythrocytes, osmotic lysis OD700; higher = more signal, called active from +8 up or from −8 down
[5] = osmotic lysis modulators in infected erythrocytes, primary screen, PSAC antagonist project, cell-based, P. falciparum Indochina, OD700, 3 h (AID 1156); details: higher = more signal, called active from +8 up or from −8 down
[6] = PSAC antagonists in infected red cells, primary screen, cell-based, P. falciparum Indochina, OD700, 18 h (AID 1157); details: P. falciparum Indochina infected erythrocytes, osmotic lysis OD700, 18 h; higher = more signal, called active from +8 up or from −8 down
[7] = modulators of S6 phosphorylation in cells, primary screen, cell-based, A549, cytoblot, luminescence, serum-stimulated (AID 1158); details: A549 phospho-S6 cytoblot, 5 h, higher = more signal;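 also: serum-stimulated A549 lung adenocarcinoma cells; signal is phosphorylated S6 detected by cytoblot immunostaining with HRP secondary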
[8] = biological target: NADPH oxidase 2 (Homo sapiens) (UniProt P04839); test: NOX2-dependent H2O2 signal modulators, primary screen, NOX inhibitor project, cell-based, HEK293-NOX2, PMA-stimulated, Amplex Red fluorescence (AID 1159); details: 45 min, higher = more signal, called active from +8 up or from −8 down; also: test concentration not given here
[9] = biological target: NADPH oxidase 4 (Homo sapiens) (UniProt Q9NPH5); test: NOX4-dependent H2O2 signal modulators, primary screen, NOX inhibitor project, cell-based, HEK293-NOX4, tetracycline-induced, Amplex Red fluorescence (AID 1160); details: 45 min, higher = more signal, called active from +8 up or from −8 down
[10] = biological target: NADPH oxidase 5 (Homo sapiens) (UniProt Q96PH1); test: NOX5-dependent H2O2 signal modulators, primary screen, NOX inhibitor project, cell-based, HEK293-NOX5, Amplex Red fluorescence (AID 1161); details: HEK293-NOX5, ionomycin, 45 min, higher = more signal
[11] = A549 cell viability effects, profiling panel, calcein-AM fluorescence, 48 h, basal (AID 1162); details: higher = more signal; also: test concentration not given here
[12] = adipocyte viability effects, profiling panel, cell-based, 3T3-L1 adipocytes, calcein-AM fluorescence, 48 h, basal (AID 1163); details: 3T3-L1 adipocytes viability, higher = more signal; also: test concentration not given here
[13] = HepG2 cell viability effects, profiling panel, calcein-AM fluorescence, 48 h, basal (AID 1164); details: higher = more signal; also: test concentration not given here
[14] = MM1S cell viability effects, profiling panel, calcein-AM fluorescence, 48 h, basal (AID 1165); details: higher = more signal;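 also: viability of MM1S multiple myeloma cells under basal unstimulated conditions; test concentration not given here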
[15] = basal RPMI8226 viability, no added stimulus, profiling panel, cell-based, calcein-AM fluorescence, 48 h, PK04 Diversity Set (AID 1166); details: RPMI8226 myeloma viability, higher = more signal;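 also: cells grown under basal conditions without added stimulus; test concentration not given here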
[16] = basal HepG2 mitochondrial membrane potential changes, profiling panel, cell-based, JC-1 fluorescence, 24 h, 100 nL compound (AID 1167); details: higher = more signal; also: test concentration not given here
[17] = basal 3T3-L1 adipocyte mitochondrial potential changes, profiling panel, cell-based, JC-1 fluorescence, 3T3-L1 adipocytes, 24 h, 100 nL compound (AID 1168); details: JC-1 mitochondrial fluorescence, higher = more signal, called active from +8 up or from −8 down; also: test concentration not given here
[18] = basal RPMI8226 mitochondrial membrane potential changes, profiling panel, cell-based, JC-1 fluorescence, 24 h, 100 nL compound (AID 1169); details: RPMI8226 myeloma, JC-1 mitochondrial potential fluorescence, higher = more signal; also: test concentration not given here
[19] = basal MM1S mitochondrial membrane potential changes, profiling panel, cell-based, JC-1 fluorescence, 24 h, 100 nL compound (AID 1170); details: higher = more signal; also: test concentration not given here
[20] = A549 lung cancer cell viability effects, profiling panel, resazurin fluorescence, 24 h, PK04 Diversity Set (AID 1171); details: higher = more signal, called active from +8 up or from −8 down; also: test concentration not given here

Sequence of NADPH oxidase 2 (Homo sapiens) (P04839 whole entry, looked up): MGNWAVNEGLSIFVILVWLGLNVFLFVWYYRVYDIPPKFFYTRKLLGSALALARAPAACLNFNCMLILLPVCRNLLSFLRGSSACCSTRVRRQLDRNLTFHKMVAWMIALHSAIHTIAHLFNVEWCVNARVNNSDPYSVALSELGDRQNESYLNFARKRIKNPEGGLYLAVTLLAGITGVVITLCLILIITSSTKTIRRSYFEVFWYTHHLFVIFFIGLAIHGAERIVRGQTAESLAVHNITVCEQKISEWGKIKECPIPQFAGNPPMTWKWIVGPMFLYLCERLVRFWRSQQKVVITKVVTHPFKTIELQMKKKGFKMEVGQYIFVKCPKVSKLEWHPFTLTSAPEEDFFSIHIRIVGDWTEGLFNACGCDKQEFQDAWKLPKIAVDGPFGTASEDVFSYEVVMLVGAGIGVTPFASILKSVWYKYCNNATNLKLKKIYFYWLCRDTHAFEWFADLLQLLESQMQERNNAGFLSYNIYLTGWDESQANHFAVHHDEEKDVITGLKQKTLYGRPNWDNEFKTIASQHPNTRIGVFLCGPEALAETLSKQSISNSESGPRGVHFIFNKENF
Sequence of NADPH oxidase 5 (Homo sapiens) (Q96PH1 whole entry, looked up): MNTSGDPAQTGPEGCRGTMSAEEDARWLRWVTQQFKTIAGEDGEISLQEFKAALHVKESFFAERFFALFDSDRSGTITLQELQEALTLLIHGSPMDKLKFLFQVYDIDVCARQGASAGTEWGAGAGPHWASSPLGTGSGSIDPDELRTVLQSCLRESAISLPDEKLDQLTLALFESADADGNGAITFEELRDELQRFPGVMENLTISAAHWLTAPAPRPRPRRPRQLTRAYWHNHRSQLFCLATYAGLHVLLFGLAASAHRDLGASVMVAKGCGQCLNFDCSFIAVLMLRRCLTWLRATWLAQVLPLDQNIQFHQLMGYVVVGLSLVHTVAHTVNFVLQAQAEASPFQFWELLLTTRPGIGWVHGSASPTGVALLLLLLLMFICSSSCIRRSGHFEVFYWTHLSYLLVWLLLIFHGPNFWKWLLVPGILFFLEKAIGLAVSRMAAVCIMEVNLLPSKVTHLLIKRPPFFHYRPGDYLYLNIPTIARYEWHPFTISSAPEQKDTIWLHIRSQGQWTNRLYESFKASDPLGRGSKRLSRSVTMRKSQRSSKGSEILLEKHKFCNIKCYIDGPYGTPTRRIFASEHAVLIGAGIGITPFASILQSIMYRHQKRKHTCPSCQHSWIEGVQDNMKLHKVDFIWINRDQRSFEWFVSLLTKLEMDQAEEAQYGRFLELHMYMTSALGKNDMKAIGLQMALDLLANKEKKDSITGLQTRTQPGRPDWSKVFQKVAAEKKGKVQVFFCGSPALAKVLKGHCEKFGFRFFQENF
Sequence of NADPH oxidase 4 (Homo sapiens) (Q9NPH5 whole entry, looked up): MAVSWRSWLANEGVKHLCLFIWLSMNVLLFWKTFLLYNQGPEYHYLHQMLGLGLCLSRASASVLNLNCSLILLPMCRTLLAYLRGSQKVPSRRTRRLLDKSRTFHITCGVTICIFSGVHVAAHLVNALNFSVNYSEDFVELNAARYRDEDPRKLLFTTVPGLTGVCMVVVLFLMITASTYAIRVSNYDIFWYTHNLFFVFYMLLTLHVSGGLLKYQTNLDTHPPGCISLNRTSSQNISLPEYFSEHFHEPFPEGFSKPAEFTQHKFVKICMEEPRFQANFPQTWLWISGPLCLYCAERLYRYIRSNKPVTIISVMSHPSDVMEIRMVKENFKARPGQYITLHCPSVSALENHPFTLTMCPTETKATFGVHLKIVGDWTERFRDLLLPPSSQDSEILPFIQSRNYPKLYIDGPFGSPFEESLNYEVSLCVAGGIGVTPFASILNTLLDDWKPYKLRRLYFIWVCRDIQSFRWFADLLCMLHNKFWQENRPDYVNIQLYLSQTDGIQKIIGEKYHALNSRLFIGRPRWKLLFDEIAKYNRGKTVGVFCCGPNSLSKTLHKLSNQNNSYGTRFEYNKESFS

Compound | z-score [1] | composite z-score [2] | z-score [3] | z-score [4] | z-score [5] | z-score [6] | z-score [7] | z-score [8] | z-score [9] | z-score [10] | z-score [11] | z-score [12] | z-score [13] | z-score [14] | z-score [15] | z-score [16] | z-score [17] | z-score [18] | z-score [19] | z-score [20]
COC(=O)C1=CC(CCCO)=CC(c2cccs2)N(C)C=C1C(=O)OC (stereo not given) | -0.35 (inactive) | 0.147 | 2.47 (inactive) | 0.596 (inactive) | 0.148 (inactive) | 0.426 (inactive) | -0.481 | 0.467 (inactive) | -1.36 (inactive) | 0.931 | -0.253 | 0.483 | -0.818 | 0.347 | 0.959 | -0.386 | -0.195 (inactive) | -0.294 | 0.549 | -0.28 (inactive)
COC(=O)[C@@]1(Cc2ccccc2)[C@H]2c3cc(C(=O)N(C)C)n(Cc4ccc(C)o4)c3C[C@H]2CN1C(=O)c1ccccc1 | -1.91 (inactive) | 1.25 | 2.55 (inactive) | -0.381 (inactive) | 0.541 (inactive) | -1.54 (inactive) | 1.97 | -3.27 (inactive) | -2.44 (inactive) | -4.77 | -2.02 | 0.827 | -0.735 | -1.01 | -3.69 | 0.598 | -2.61 (inactive) | -0.951 | -1.88 | -1.42 (inactive)
CC1=C2[C@@H](CCc3ccccc3)OB(O)C[C@@H]2[C@@H]2C(=O)N(C)C(=O)[C@@H]2C1 | -0.155 (inactive) | 0.035 | 1.45 (inactive) | 0.454 (inactive) | -0.249 (inactive) | 0.255 (inactive) | -0.391 | 0.162 (inactive) | 0.234 (inactive) | -0.54 | -0.0116 | 0.417 | -0.21 | -2.12 | 0.339 | -1.18 | -0.467 (inactive) | -0.519 | -0.423 | 0.0857 (inactive)
O=C1O[C@H](c2ccccc2)[C@H](c2ccccc2)N2[C@H]1[C@@H](C(=O)O)[C@]1(C(=O)Nc3ccc(C#CCCO)cc31)[C@H]2c1ccccc1OCCO | -0.443 (inactive) | 0.0026 | 0.396 (inactive) | -0.353 (inactive) | -1.27 (inactive) | 0.173 (inactive) | -0.0545 | 1.93 (inactive) | 0.226 (inactive) | 0.636 | -0.0678 | 1.32 | -0.187 | 0.0409 | -0.353 | -0.892 | -0.426 (inactive) | -0.616 | 0.884 | -0.0294 (inactive)
COCCOC(=O)N1C(=O)[C@@]2(c3cc(C#CC4=CCCCC4)ccc31)[C@H](C(=O)Nc1nc3ccccc3s1)[C@H]1C(=O)O[C@H](c3ccccc3)[C@H](c3ccccc3)N1[C@@H]2c1ccc(O)cc1 | -0.61 (inactive) | 0.103 | 0.141 (inactive) | 0.524 (inactive) | -0.0845 (inactive) | 1.2 (inactive) | -0.123 | 0.843 (inactive) | -0.44 (inactive) | 0.759 | 0.427 | 0.217 | 0.0981 | -1.79 | -1.62 | -3.16 | -0.762 (inactive) | -0.404 | -0.54 | -0.353 (inactive)
COc1cc2c(cc1O)C(C1CC1)N(Cc1cccc(OC(F)(F)F)c1)CC2 (stereo not given) | -0.933 (inactive) | -0.105 | 2.92 (inactive) | 0.325 (inactive) | -0.222 (inactive) | 0.032 (inactive) | -0.759 | -5.01 (inactive) | -2.98 (inactive) | -4.25 | -1.74 | 0.119 | -3.68 | -3.18 | -2.99 | -2.84 | -0.356 (inactive) | -0.686 | -2.61 | -1.05 (inactive)
CCOc1cc(C(O)C2C=CC3C(=O)NC(=O)C3N2Nc2ccc(Cl)cc2Cl)ccc1O (stereo not given) | -1.36 (inactive) | -0.101 | 0.588 (inactive) | 0.0352 (inactive) | 0.0675 (inactive) | 1.1 (inactive) | -1.04 | -1.26 (inactive) | -1.88 (inactive) | -2.05 | -1.33 | -0.337 | -0.672 | -0.433 | -0.236 | -1.19 | -1.05 (inactive) | -0.76 | 0.172 | -0.873 (inactive)
CCOC(=O)C[C@H]1[C@H](OC(=O)c2ccc(C(=O)c3ccccc3)cc2)[C@@H](NC(=O)c2ccc3ccccc3n2)c2cc(OCCCO)ccc2N1C(=O)Cc1ccc(OC)cc1 | -1.61 (inactive) | 0.0782 | -0.17 (inactive) | 0.313 (inactive) | 1.57 (inactive) | 0.802 (inactive) | 0.793 | -1.71 (inactive) | -0.298 (inactive) | -0.856 | 0.822 | 0.418 | 0.113 | 0.37 | 0.0914 | 0.546 | 0.295 (inactive) | -0.181 | -0.14 | 0.0291 (inactive)
CCCCCN1CC=CC23O[C@@H]4/C=C\CCC(C)OC(=O)C4[C@H]2C(=O)N(C(CO)C(C)C)[C@@H]3C1=O (stereo not given in full) | 1.66 (inactive) | -0.106 | 1.38 (inactive) | 0.881 (inactive) | 1.2 (inactive) | 0.699 (inactive) | -0.0209 | 1.36 (inactive) | -0.231 (inactive) | 1.86 | -0.588 | 0.214 | -0.272 | 1.82 | 0.216 | -0.224 | -0.0517 (inactive) | 0.699 | -0.577 | 0.829 (inactive)

Source: PubChem BioAssay
